How the values were obtained:
Assay in all cases: difference in mean normalized H2B-mRuby nuclear fluorescence intensity relative to DMSO control (normalized intensity difference (DMSO = 0)); higher = stronger increase in transgene reporter fluorescence
Conditions in all cases: 24 h
H1299 = test system: H1299
In short: (§1)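 What the table gives is the change in mean per-nucleus normalized H2B-mRuby intensity against DMSO-treated cells. It was measured in H2B-mRuby2-expressing cancer cell lines after 24 h of drug treatment at equal DMSO, imaged unstained on a Leica DMI8 at 541–551 nm excitation and 565–605 nm emission over about 3 repeats of 4 fields each.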

LN-18 = test system: LN-18
In short: as §1

SK-OV-3 = test system: SK-OV-3
In short: as §1

Structure (SMILES): COC1=C2C[C@@H](C)C[C@H](OC)[C@H](O)[C@@H](C)/C=C(\C)[C@H](OC(N)=O)[C@@H](OC)/C=C\C=C(/C)C(=O)NC(=CC1=O)C2=O (concentration unit: nM)
- difference (H1299; concentration: 5): -0.0197
- difference (H1299; concentration: 25): 0.305
- difference (H1299; concentration: 50): 0.532
- difference (H1299; concentration: 100): 0.567
- difference (H1299; concentration: 500): 0.435

Structure (SMILES): COc1cc(Nc2c(C#N)cnc3cc(OCCCN4CCN(C)CC4)c(OC)cc23)c(Cl)cc1Cl (concentration unit: uM)
- difference (H1299; concentration: 0.25): -0.202
- difference (H1299; concentration: 1): -0.134
- difference (H1299; concentration: 2.5): -0.0971
- difference (H1299; concentration: 5): -0.166
- difference (H1299; concentration: 20): -0.0502

Structure (SMILES): Nc1ncn([C@@H]2O[C@H](CO)[C@@H](O)[C@H]2O)c(=O)n1 (concentration unit: uM)
- difference (LN-18; concentration: 1): 0.03
- difference (LN-18; concentration: 2.5): 0.0353
- difference (LN-18; concentration: 5): 0.0211
- difference (LN-18; concentration: 10): 0.0474
- difference (LN-18; concentration: 20): 0.00195
- difference (SK-OV-3; concentration: 1): 0.0139
- difference (SK-OV-3; concentration: 2.5): -0.0364
- difference (SK-OV-3; concentration: 5): 0.0517
- difference (SK-OV-3; concentration: 10): 0.126
- difference (SK-OV-3; concentration: 20): 0.105

Structure (SMILES): Cc1[nH]c2ccccc2c1CCNCc1ccc(/C=C/C(=O)NO)cc1 (concentration unit: nM)
- difference (H1299; concentration: 10): 0.43
- difference (H1299; concentration: 25): 0.738
- difference (H1299; concentration: 50): 0.733
- difference (H1299; concentration: 100): 0.864
- difference (H1299; concentration: 250): 0.886
- difference (H1299; concentration: 500): 0.923
- difference (LN-18; concentration: 10): 0.22
- difference (LN-18; concentration: 50): 0.459
- difference (LN-18; concentration: 100): 0.491
- difference (LN-18; concentration: 250): 0.528
- difference (LN-18; concentration: 500): 0.494
- difference (SK-OV-3; concentration: 10): 0.269
- difference (SK-OV-3; concentration: 50): 1.12
- difference (SK-OV-3; concentration: 100): 1.16
- difference (SK-OV-3; concentration: 250): 1.1
- difference (SK-OV-3; concentration: 500): 1.13

Structure (SMILES): C=CCn1c(=O)c2cnc(Nc3ccc(N4CCN(C)CC4)cc3)nc2n1-c1cccc(C(C)(C)O)n1 (concentration unit: uM)
- difference (H1299; concentration: 0.1): 0.0483
- difference (H1299; concentration: 0.5): 0.108
- difference (H1299; concentration: 1): 0.027
- difference (H1299; concentration: 2.5): -0.00187
- difference (H1299; concentration: 5): -0.0335

Structure (SMILES): C[C@@H]1C[C@H](N)C[C@H](c2ccncc2NC(=O)c2ccc(F)c(-c3c(F)cccc3F)n2)C1
- difference (H1299; concentration: 1): 0.00842
- difference (H1299; concentration: 2.5): 0.0956
- difference (H1299; concentration: 5): 0.0409
- difference (H1299; concentration: 10): 0.137
- difference (H1299; concentration: 25): 0.227

Structure (SMILES): CC(=O)O[C@H]1C(=O)[C@@]2(C)[C@H]([C@H](OC(=O)c3ccccc3)[C@]3(O)C[C@H](OC(=O)[C@H](O)[C@@H](NC(=O)c4ccccc4)c4ccccc4)C(C)=C1C3(C)C)[C@]1(OC(C)=O)CO[C@@H]1C[C@@H]2O (concentration unit: nM)
- difference (H1299; concentration: 10): -0.0339
- difference (H1299; concentration: 25): -0.0112
- difference (H1299; concentration: 50): 0.134
- difference (H1299; concentration: 100): 0.374
- difference (H1299; concentration: 1000): 0.566

Structure (SMILES): COc1cc2ncnc(Nc3ccc(F)c(Cl)c3)c2cc1OCCCN1CCOCC1 (concentration unit: uM)
- difference (H1299; concentration: 1): -0.0187
- difference (H1299; concentration: 2.5): 0.0302
- difference (H1299; concentration: 5): -0.00342
- difference (H1299; concentration: 10): 0.0329
- difference (H1299; concentration: 20): 0.0679
- difference (LN-18; concentration: 1): 0.099
- difference (LN-18; concentration: 2.5): 0.00859
- difference (LN-18; concentration: 5): 0.0147
- difference (LN-18; concentration: 10): 0.0212
- difference (LN-18; concentration: 20): 0.00315
- difference (SK-OV-3; concentration: 1): 0.00612
- difference (SK-OV-3; concentration: 2.5): -0.00968
- difference (SK-OV-3; concentration: 5): 0.0329
- difference (SK-OV-3; concentration: 10): 0.0831
- difference (SK-OV-3; concentration: 20): 0.0836

Structure (SMILES): Cc1nc(Nc2ncc(C(=O)Nc3c(C)cccc3Cl)s2)cc(N2CCN(CCO)CC2)n1 (concentration unit: nM)
- difference (LN-18; concentration: 25): 0.0292
- difference (LN-18; concentration: 100): 0.0217
- difference (LN-18; concentration: 250): 0.0754
- difference (LN-18; concentration: 1000): 0.0482
- difference (LN-18; concentration: 2500): -0.0509
- difference (SK-OV-3; concentration: 25): 0.111
- difference (SK-OV-3; concentration: 100): 0.606
- difference (SK-OV-3; concentration: 250): 0.528
- difference (SK-OV-3; concentration: 1000): 0.636
- difference (SK-OV-3; concentration: 2500): 0.551

Structure (SMILES): COC(=O)c1ccc([C@H]2c3[nH]c4ccccc4c3C[C@H](C(=O)OC)N2C(=O)CCl)cc1 (concentration unit: nM)
- difference (H1299; concentration: 25): 0.0419
- difference (H1299; concentration: 100): 0.0844
- difference (H1299; concentration: 250): 0.00407
- difference (H1299; concentration: 500): 0.231
- difference (H1299; concentration: 1000): 0.121

Structure (SMILES): COc1cc2nccc(Oc3ccc(NC(=O)C4(C(=O)Nc5ccc(F)cc5)CC4)cc3)c2cc1OC (concentration unit: uM)
- difference (H1299; concentration: 0.5): 0.0394
- difference (H1299; concentration: 1): -0.122
- difference (H1299; concentration: 2.5): -0.0701
- difference (H1299; concentration: 5): 0.0398
- difference (H1299; concentration: 10): 0.0491

Structure (SMILES): CO[C@H]1/C=C\C=C(/C)C(=O)NC2=CC(=O)C(NCCN(C)C)=C(C[C@@H](C)C[C@H](OC)[C@H](O)[C@@H](C)/C=C(\C)[C@@H]1OC(N)=O)C2=O (concentration unit: nM)
- difference (H1299; concentration: 5): 0.0988
- difference (H1299; concentration: 25): 0.27
- difference (H1299; concentration: 50): 0.565
- difference (H1299; concentration: 100): 0.538
- difference (H1299; concentration: 500): 0.571

Structure (SMILES): O=C(Nc1ccc2[nH]nc(-c3ccncc3)c2c1)[C@@H]1CCN(CC(=O)N2CCN(c3ccc(-c4ncccn4)cc3)CC2)C1 (concentration unit: uM)
- difference (H1299; concentration: 0.05): -0.0926
- difference (H1299; concentration: 0.1): -0.0835
- difference (H1299; concentration: 0.25): -0.13
- difference (H1299; concentration: 1): -0.131
- difference (H1299; concentration: 5): -0.0355

Structure (SMILES): COc1cc([C@@H]2c3cc4c(cc3[C@@H](O[C@@H]3O[C@@H]5CO[C@@H](C)O[C@H]5[C@H](O)[C@H]3O)[C@H]3COC(=O)[C@H]23)OCO4)cc(OC)c1O (concentration unit: uM)
- difference (LN-18; concentration: 1): 0.0338
- difference (LN-18; concentration: 2.5): 0.04
- difference (LN-18; concentration: 5): 0.0489
- difference (LN-18; concentration: 10): 0.0688
- difference (LN-18; concentration: 20): 0.0487
- difference (SK-OV-3; concentration: 1): 0.0528
- difference (SK-OV-3; concentration: 2.5): 0.00327
- difference (SK-OV-3; concentration: 5): 0.00917
- difference (SK-OV-3; concentration: 10): 0.159
- difference (SK-OV-3; concentration: 20): 0.266

Structure (SMILES): CNC(=O)c1ccccc1Sc1ccc2c(/C=C/c3ccccn3)n[nH]c2c1 (concentration unit: uM)
- difference (H1299; concentration: 1): -0.0324
- difference (H1299; concentration: 2.5): 0.0393
- difference (H1299; concentration: 5): 0.159
- difference (H1299; concentration: 10): 0.14
- difference (H1299; concentration: 20): 0.156

Structure (SMILES): COc1cccc2c1C(=O)c1c(O)c3c(c(O)c1C2=O)C[C@@](O)(C(=O)CO)C[C@@H]3O[C@H]1C[C@H](N)[C@H](O)[C@H](C)O1 (concentration unit: nM)
- difference (H1299; concentration: 25): 0.0124
- difference (H1299; concentration: 100): 0.112
- difference (H1299; concentration: 250): 0.0484
- difference (H1299; concentration: 1000): 0.0826
- difference (H1299; concentration: 2500): 0.218
- difference (LN-18; concentration: 25): -0.017
- difference (LN-18; concentration: 100): -0.0175
- difference (LN-18; concentration: 250): 0.0434
- difference (LN-18; concentration: 1000): 0.361
- difference (LN-18; concentration: 2500): 0.899
- difference (SK-OV-3; concentration: 25): -0.00185
- difference (SK-OV-3; concentration: 100): 0.13
- difference (SK-OV-3; concentration: 250): 0.133
- difference (SK-OV-3; concentration: 1000): 0.252
- difference (SK-OV-3; concentration: 2500): 0.93

From the supplement of paper PMC11026393
